14 compounds from PubChem BioAssay can be followed below.

Molecules are shown by their SMILES. Calls of active or inactive are those of the source.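 Rule for the calls, unless noted: active = inhibition at or above 50% at 10 µM; inactive = inhibition below 50%.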

Experiment [1] is described as follows: inhibitors of TNFa-induced NFkB p65 translocation, primary screen, imaging, HUVEC, MLSMR starter and 10KST1 sets (AID 438;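 active = inhibition above 20% together with a positive visual image hit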;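 note: compound added about 3h40 before a 20 min TNFalpha stimulation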;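 for inhibition: signal is the nuclear over cytoplasmic p65 intensity ratio per well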). The settings on record: HUVEC TNFa-induced p65 nuclear translocation; cell count: measured here: nuclei count (cytotoxicity indicator), at 2.08 µM; inhibition: at 2 µM, stronger effect = higher value, 0% TNFa-plus-vehicle, 100% no-TNFa wells.
Experiment [2] is described as follows: reduction of polyQ htt aggregates in cells – imaging, exon1htt(103Q)mCFP cells, high-content imaging, primary screen (AID 483;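 active = visual image review flags a hit and inhibition of aggregation exceeds 20%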;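 note: compound exposure lasted 3 days before fixation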;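 for nuclei count: percent of the per-plate median nuclei count of sample wells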). Particulars: exon1htt(103Q)mCFP cell line, aggregate imaging, at 2 µM; inhibition of aggregation: stronger effect = higher value; nuclei count: measured here: cell count, toxicity.
Experiment [3] can be described thus: endothelial E-selectin expression blockers – imaging, HUVEC, immunofluorescence, MLSMR starter and 10KST1 sets, primary screen (AID 487;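 active = visually confirmed hit in the image check and inhibition above 20%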;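 for inhibition: signal is fraction of cell area covered by stained E-selectin grains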;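 for nuclei count: 100% = median nuclei count of all wells on the same plate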). Particulars: HUVEC TNFalpha-induced E-selectin immunofluorescence imaging, at 2 µM; inhibition: stronger effect = higher value; nuclei count: measured here: cell number, toxicity.
The target in experiment [4] is Voltage-gated potassium channel subunit beta-2 (Rattus norvegicus) (UniProt P62483). The experiment is described as follows: inhibitors of rat Kvbeta2 reductase activity – biochemical, NADPH fluorescence, primary screen (AID 622;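 active = fluorescence slope higher than the sample average by over 3 SD, cut at about -0.22 in these data, passing the limit was not always enough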;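 note: slope of raw intensity against log time taken from 70 to 1610 s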). The settings on record: recombinant KvBeta, 4-cyanobenzaldehyde reduction, at 10 µM, stronger effect = higher value.
Sequence of Voltage-gated potassium channel subunit beta-2 (Rattus norvegicus) (P62483 whole entry, looked up): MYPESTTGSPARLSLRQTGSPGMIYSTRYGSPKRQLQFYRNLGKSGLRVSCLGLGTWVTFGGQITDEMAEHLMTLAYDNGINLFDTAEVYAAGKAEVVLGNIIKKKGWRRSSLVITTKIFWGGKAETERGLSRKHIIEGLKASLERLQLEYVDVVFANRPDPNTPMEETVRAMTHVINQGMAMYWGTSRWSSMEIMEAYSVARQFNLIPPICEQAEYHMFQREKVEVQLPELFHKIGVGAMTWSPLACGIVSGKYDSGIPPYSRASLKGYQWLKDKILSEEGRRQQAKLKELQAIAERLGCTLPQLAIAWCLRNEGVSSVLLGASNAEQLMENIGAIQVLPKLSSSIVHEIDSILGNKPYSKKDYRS
Experiment [5] shares this target. The experiment is described as follows: enhancers of rat Kvbeta2 NADPH turnover – biochemical, NADPH fluorescence, primary screen (AID 623;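 active = NADPH fluorescence slope more negative than the mean of all samples by about 3 SD, 99.7% confidence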;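 note: fluorescence intensity change per second fitted from 20 to 320 s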). The settings on record: Recombinant KvBeta, NADPH fluorescence decrease slope, 10 min; at 10 µM; stronger effect = lower value.
The target in experiment [6] is Alpha-2C adrenergic receptor (Homo sapiens) (UniProt P18825). The experiment is described as follows: compounds altering alpha2C-coupled GIRK flux – cell-based, HEK293 alpha2C/GIRK1/2, thallium flux, primary screen (AID 624;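 active = fluorescence slope after compound addition differing from the mean of all screened samples at 99.7% confidence, in either direction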;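 note: slope of fluorescence ratio to pre-addition baseline per second over 15 to 24 s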). Particulars: thallium flux BTC fluorescence, at 10 µM, actives lie on both sides.
Sequence of Alpha-2C adrenergic receptor (Homo sapiens) (P18825 whole entry, looked up): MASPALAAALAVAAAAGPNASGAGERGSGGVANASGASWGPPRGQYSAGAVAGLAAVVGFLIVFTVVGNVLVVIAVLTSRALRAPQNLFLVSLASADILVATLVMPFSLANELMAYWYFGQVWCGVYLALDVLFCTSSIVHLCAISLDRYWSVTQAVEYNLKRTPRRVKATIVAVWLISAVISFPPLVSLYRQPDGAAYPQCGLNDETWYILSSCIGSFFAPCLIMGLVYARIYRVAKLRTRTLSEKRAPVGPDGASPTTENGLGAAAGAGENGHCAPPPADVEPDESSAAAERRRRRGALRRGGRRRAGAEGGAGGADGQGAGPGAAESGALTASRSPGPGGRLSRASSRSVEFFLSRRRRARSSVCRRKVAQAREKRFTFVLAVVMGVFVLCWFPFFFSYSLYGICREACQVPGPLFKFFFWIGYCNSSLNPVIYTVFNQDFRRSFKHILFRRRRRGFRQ
Experiment [7] can be described thus: blockers of RIG-like receptor reporter activation – cell-based, Sendai virus stimulus, luciferase, 10K MLSCN set, TLR/RLR signaling modifier project, primary screen (AID 602276).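 Note: firefly luciferase from ISG56 promoter only with Renilla not read in this screen; 0% = Sendai virus plus DMSO and 100% = medium plus DMSO without virus.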 The settings on record: HEK293 RL24 IRF3 luciferase reporter, at 10 µM, stronger effect = higher value.
Experiment [8] in a line: TLR3 IRF3 reporter activation blockers – cell-based, poly I:C stimulus, luciferase, 10K MLSCN set, primary screen (AID 602277;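 active = inhibition of the reporter signal at or above 50%; inactive = inhibition below 50%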). The settings on record: HEK293-TLR3 RL24 IRF3 luciferase reporter, at 10 µM, stronger effect = higher value.

Usually inhibition stands for the relative decrease from the control value, in per cent. As for `O=C(COc1cccc(Oc2ccccc2)c1)Nc1ncccn1`, in experiment [1], the cell count was found to be 739. The inhibition was 3.1% (inactive) in experiment [1], -25.1% (inactive) in experiment [3], 4.77% (inactive) in experiment [7] and 4.74% (inactive) in experiment [8]. For the same compound, the inhibition of aggregation in experiment [2] was 12.8% (inactive). Also, the values for the nuclei count in experiment [2] and in experiment [3] were 103% and 111%, respectively. Also, in experiment [4], the fluorescence slope was -0.609 (inactive). Moreover, the NADPH fluorescence slope in experiment [5] is -1.1e-05 (inactive). In experiment [6], the slope was 0.00604 (inactive).

In the case of `CCOC(=O)C1CCN(c2c(N3CCCCCC3)c(=O)c2=O)CC1`, the cell count in experiment [1] stood at 897. Besides, the inhibition is -0.9% (inactive) in experiment [1], -84.4% (inactive) in experiment [3], 8.92% (inactive) in experiment [7] and 28.8% (inactive) in experiment [8]. Besides, in experiment [2], the inhibition of aggregation is -6.8% (inactive). Besides, the nuclei count in experiment [2] came out at 98.7%; in experiment [3], 112%. Also, the fluorescence slope in experiment [4] was -0.581 (inactive). Besides, the NADPH fluorescence slope in experiment [5] is -4.7e-05 (inactive). In addition, the slope in experiment [6] is 0.0057 (inactive).

With `CC1CCCC(C)N1C(=O)COC(=O)c1ccc[nH]c1=O` (centres undefined), the cell count in experiment [1] came to 476. Further, the inhibition in experiment [1] is 0% (inactive); in experiment [3] it was 25.2% (inactive); in experiment [7], 16.7% (inactive); in experiment [8] it was 31.4% (inactive). The inhibition of aggregation in experiment [2] was 3.4% (inactive). Moreover, the nuclei count came to 98.4% in experiment [2] and 113% in experiment [3]. The fluorescence slope in experiment [4] is -0.326 (inactive). For the same compound, in experiment [5], the NADPH fluorescence slope was -7.3e-06 (inactive). Besides, the slope in experiment [6] is 0.00649 (inactive).

`CCCOC(=O)CSc1nc(N)c(C#N)c(CC)c1C#N`: in experiment [1], the cell count came to 377. Further, the inhibition in experiment [1] is 3.3% (inactive); in experiment [3], -97.1% (inactive); in experiment [7], -7.11% (inactive); in experiment [8], -13.9% (inactive). In addition, the inhibition of aggregation in experiment [2] is 18% (inactive). Besides, the nuclei count in experiment [2] amounted to 97.7%; in experiment [3], 113%. Besides, in experiment [4], the fluorescence slope is -0.532 (inactive). In addition, the NADPH fluorescence slope in experiment [5] was -2.3e-05 (inactive). In addition, in experiment [6], the slope is 0.00456 (inactive).

In the case of `CCc1cc(=O)oc2cc(OC(C)=O)cc(OC(C)=O)c12`, the cell count in experiment [1] is 602. The inhibition in experiment [1] is -6% (inactive); in experiment [3], 19.2% (inactive); in experiment [7], 11.6% (inactive); in experiment [8] it was 14% (inactive). In addition, in experiment [2], the inhibition of aggregation was 12.3% (inactive). The nuclei count in experiment [2] turned out to be 104%; in experiment [3], 97.5%. Besides, in experiment [4], the fluorescence slope is -0.0715 (active). Also, the NADPH fluorescence slope in experiment [5] is 2.1e-05 (inactive). Moreover, in experiment [6], the slope was 0.00397 (inactive).

For the compound `COc1cc(OC)cc(-c2nc(N)n[nH]2)c1`, the cell count in experiment [1] came out at 455. Also, the inhibition was 3.7% (inactive) in experiment [1], -33% (inactive) in experiment [3], 10.7% (inactive) in experiment [7] and 12% (inactive) in experiment [8]. The inhibition of aggregation in experiment [2] was 0% (inactive). The nuclei count in experiment [2] stood at 105%; in experiment [3], 104%. Moreover, the fluorescence slope in experiment [4] is -0.411 (inactive). Also, the NADPH fluorescence slope in experiment [5] is -5.5e-05 (inactive). The slope in experiment [6] was 0.00517 (inactive).

For `CCCc1nnc(NC(=O)CCC(=O)N2CCN(CCOc3ccc(C)cc3)CC2)s1`, the cell count in experiment [1] came out at 480. Also, the inhibition in experiment [1] is -5.6% (inactive); in experiment [3], -2.3% (inactive); in experiment [7], 0.418% (inactive); in experiment [8] it was 10.9% (inactive). Moreover, in experiment [2], the inhibition of aggregation is -0.2% (inactive). For the same compound, the nuclei count was determined as 89.5% in experiment [2] and 81.8% in experiment [3]. Further, in experiment [4], the fluorescence slope was -0.379 (inactive). Further, the NADPH fluorescence slope in experiment [5] was 6e-06 (inactive). The slope in experiment [6] is 0.0036 (inactive).

Turning to `Cc1nc2ccccc2c2oc(C(=O)NCCCN3CCCC3=O)cc12`, the cell count in experiment [1] is 472. Further, the inhibition in experiment [1] was 1.3% (inactive); in experiment [3], -36.2% (inactive); in experiment [7] it was 10.3% (inactive); in experiment [8], 7.6% (inactive). For the same compound, the inhibition of aggregation in experiment [2] was -37.4% (inactive). For the same compound, the nuclei count is 76% in experiment [2] and 106% in experiment [3]. The fluorescence slope in experiment [4] was -0.527 (inactive). The NADPH fluorescence slope in experiment [5] was -2e-05 (inactive). The slope in experiment [6] was 0.00837 (inactive).

Turning to `Cc1ccc(-n2ncc3c(N4CCCC(C)C4)ncnc32)c(C)c1` (centres undefined), the cell count in experiment [1] is 558. In addition, the inhibition in experiment [1] was 8% (inactive); in experiment [3], 3.1% (inactive); in experiment [7] it was -57.7% (inactive); in experiment [8], -125% (inactive). Also, the inhibition of aggregation in experiment [2] is 10.5% (inactive). Also, the nuclei count in experiment [2] was 85.8%; in experiment [3], 93.2%. Besides, the fluorescence slope in experiment [4] is -0.527 (inactive). In addition, the NADPH fluorescence slope in experiment [5] was -3.3e-05 (inactive). Besides, the slope in experiment [6] was 0.00664 (inactive).

Regarding `N#Cc1c(N)nc2c(c1-c1ccncc1)CCCCC2`, the cell count in experiment [1] amounted to 658. The inhibition in experiment [1] is 3.9% (inactive); in experiment [3], 4.5% (inactive); in experiment [7], 12.7% (inactive); in experiment [8], 12.3% (inactive). Moreover, the inhibition of aggregation in experiment [2] was 0% (inactive). The nuclei count is 106% in experiment [2] and 103% in experiment [3]. Besides, the fluorescence slope in experiment [4] was -0.577 (inactive). Moreover, the NADPH fluorescence slope in experiment [5] was -5.4e-05 (inactive). The slope in experiment [6] is 0.00353 (inactive).

For `COc1ccc(CC(=O)NCc2nnc(SCC(=O)Nc3nccs3)n2-c2ccccc2)cc1`, the cell count in experiment [1] was determined as 640. Also, the inhibition was 5.8% (inactive) in experiment [1], -36.8% (inactive) in experiment [3], 12% (inactive) in experiment [7] and 33.9% (inactive) in experiment [8]. In experiment [2], the inhibition of aggregation was 17.6% (inactive). Further, the results for the nuclei count in experiment [2] and in experiment [3] were 98.3% and 122%, respectively. Moreover, the fluorescence slope in experiment [4] was -0.558 (inactive). Further, the NADPH fluorescence slope in experiment [5] was -2.9e-05 (inactive). Besides, the slope in experiment [6] was 0.00708 (inactive).

With `c1cn(CC2(Cn3ccnc3)COC2)cn1`, in experiment [1], the cell count stood at 793. For the same compound, the inhibition was -6.2% (inactive) in experiment [1], -2.3% (inactive) in experiment [3], 14.1% (inactive) in experiment [7] and 17.6% (inactive) in experiment [8]. The inhibition of aggregation in experiment [2] is -13.4% (inactive). The figures for the nuclei count in experiment [2] and in experiment [3] were 104% and 105%, respectively. The fluorescence slope in experiment [4] was -0.614 (inactive). The NADPH fluorescence slope in experiment [5] is -1.1e-05 (inactive). In addition, the slope in experiment [6] is 0.00589 (inactive).

As for `O=C(NCc1ccco1)C(c1ccco1)N(C(=O)Cn1nnc2ccccc21)c1ccc2c(c1)CCC2` (centres undefined), in experiment [1], the cell count was 329. In addition, the inhibition in experiment [1] is -8% (inactive); in experiment [3] it was 23.8% (inactive); in experiment [7] it was 14.9% (inactive); in experiment [8], 21.8% (inactive). In experiment [2], the inhibition of aggregation was -0.5% (inactive). In addition, the nuclei count came to 103% in experiment [2] and 104% in experiment [3]. The fluorescence slope in experiment [4] was -0.519 (inactive). For the same compound, the NADPH fluorescence slope in experiment [5] was -6.5e-06 (inactive). In experiment [6], the slope was 0.00472 (inactive).

For the compound `O=S1(=O)CC(N2CCOCC2)c2ccccc21` (centres undefined), the cell count in experiment [1] came out at 644. Also, the inhibition in experiment [1] is -0.2% (inactive); in experiment [3], -26.3% (inactive); in experiment [7], 7.8% (inactive); in experiment [8] it was 12.8% (inactive). In addition, the inhibition of aggregation in experiment [2] is 8.1% (inactive). The nuclei count in experiment [2] stood at 95.1%; in experiment [3] it was 112%. Besides, in experiment [4], the fluorescence slope was -0.52 (inactive). The NADPH fluorescence slope in experiment [5] was -1.6e-05 (inactive). Also, the slope in experiment [6] was 0.00437 (inactive).
